± gives the standard deviation of the averaged measurements. Whole data set: some 25,000 sequences, median “ln(normalized median fluorescence intensity)” near 7.9, cut for the highest 2% near 11. Only a selection was taken, and the highest values are over-represented in it overall.
System: PfAP2-I AP2 domain 3 (GST-tagged)
Assay: gcPBM binding intensity (ln(normalized median fluorescence intensity)); higher = stronger DNA binding
How it was run: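 For binding intensity, the highest Masliner-normalised natural-log median intensity across replicate spots of either probe orientation was taken. Protein bound to the array was stained with Alexa488 anti-GST antibody and scanned at 488 nm. The protein, GST-tagged P. falciparum DNA-binding domains from E. coli at about 25 μg on average, had been applied for 1 h to an Agilent 4 × 180k array of primer-extended double-stranded 36-bp intergenic genomic probes and negative controls.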

| Sequence | gcPBM binding intensity (ln) |
| --- | --- |
| AATAAAGAAGAAGAAAGTACACATTTCACAAAGGGG [XGTACX_site1308] | 8.23 ± 0.21 |
| TGTATGTTTGGGTGCACACATAAATATTATATATAG [CACACA_site3397] | 10.5 ± 0.57 |
| GAATAAATTAAAAACGCATGTATCATTACTACATAA [TGCATGCA_site111] | 7.36 ± 0.48 |
| AAAATTGTGCTTTCACGGACACAAGATCGAAATAGA [XGTACX_site4068] | 8.62 ± 0.16 |
| ACATAATATACTATTGTGCACATATATATATATATA [GTGCAC_site9761] | 10.88 ± 0.085 |
| AATGCTATCATTAATGCACACATTTAAACTTAATAT [CACACA_site5878] | 11 ± 0.61 |
| TATGTGAATAAATAAGCACACATAAACACATATATA [CACACA_site9359] | 8.06 ± 0.42 |
| ACATATAAATATTGTGTGCACACACATAATATATAT | 10.2 ± 0.18 |
| TTTGAATACTGAATGGTGCAAATTGTTCTCCCCATG | 10.9 ± 0.61 |
| TTAAAAAAATATAATACACACCAAAAATATGCACAT [CACACA_site5209] | 9.6 ± 0.43 |
| TCGTTATCCATCTTCACACATATATATAGTAATATA [CACACA_site5492] | 8.27 ± 0.49 |
| TTTATTTTATCATTTGCACACGCACCCCCACATAAA [CACACA_site8007] | 10.4 ± 0.26 |
| TTTTTTTCAATATTTGCACACGATTATAATATTTAA [CACACA_site2237] | 9.415 ± 0.035 |
| TAAAAATAAAGAAAATGTACATAAATAAAAATAAAG [XGTACX_site2279] | 8.14 ± 0.69 |
| AAAATTTAATATAATGCACACATAAAAAAAAAAAAA [CACACA_site7923] | 11 ± 0.93 |
| TTTTTTTTTTTTTTTGCACACTTAAATTTGGTGGGG [CACACA_site2344] | 9.89 ± 0.19 |
| GTCAACTTGTGATAAGTGCATATATATAATAAAATG | 9.875 ± 0.078 |
| TAATATAATATATAGGTGCAATATTAACAAAAATTT | 11 ± 0.44 |
| AAAAAAAAATATATTGCACACCTCTCAATAAAAAAA [CACACA_site172] | 10.3 ± 0.43 |
| GAATAAATATTAAATGTGCACTTGAATAGATGTAAA | 10.1 ± 0.16 |
| ATAAATTCATATATGAGTACTAAAAATATCTTTTTC [XGTACX_site5541] | 7.61 ± 0.45 |

| Sequence | gcPBM binding intensity (ln) |
| --- | --- |
| AAAAATAAAAAAAAATTAAAATATATATATTTTGTT [TGCATGCA_negctrl_site102] | 7.49 ± 0.67 |
| TATTTTTATTATATGGTGCATATATACATACATATA | 10.7 ± 0.79 |
| AAATATAATATATGCACACATACATACAGATATATA [CACACA_site4235] | 9.22 |
| AACAATTATTTATCTACACACTTTTATGTTATTTAC [CACACA_site9] | 7.88 ± 0.67 |
| ATATATTTATTAAGGTGTACAAAAATTATGTTGCAT [XGTACX_site7546] | 8.26 ± 0.35 |
| ATAGTTTAATTTATATGTACATATAATATTGATTTG [XGTACX_site7520] | 7.89 ± 0.41 |
| GTTTATTGATTTATTTGTACTTATATATATATTTCA [XGTACX_site5098] | 8.07 ± 0.63 |
| TTTCTTTTTAAATAGGTGCATATTTTTATAAATATA | 9.95 ± 0.42 |
| GCTAAAAGTATATGCACACACATATAGATGCACATA [CACACA_site6868] | 10 ± 0.14 |
| TTAAAAGTAAGCAAAGTGCATATAACAAAAGTAAAG | 10.01 ± 0.092 |
| GGAAACCCTCCCAAATGTACTTTTATAAAAAAATAC [XGTACX_site5502] | 8.2 ± 0.6 |
| AGACAAAATGTTTGAAGTACTTTTTATCAAATTAAA [XGTACX_site8885] | 7.66 ± 0.2 |
| TGTGCACGCATATACACACACAAATACAATGATAAA [CACACA_site6656] | 8.92 ± 0.11 |
| GTTTCCTTAATATTCACACACATATATATAATATAT [CACACA_site1856] | 8.22 ± 0.54 |
| TTGTATTCATATGGTTGTACATATTAAAAGTTCTAA [XGTACX_site7255] | 7.73 ± 0.31 |
| GTGTAGTAAAATCGATGTACGTACAAATCAATTATT [XGTACX_site7662] | 8.06 ± 0.39 |
| TGAAATAAATAATGCACACTCTACAGATATACGTAT [CACACA_site5270] | 11.1 ± 0.66 |
| ATATACATTCTATATACATGCATACTTCATTTTGTG [TGCATGCA_site966] | 8.03 ± 0.85 |
| TTATATATATATATATATATATATATATATATAAAT [GTGCAC_negctrl_site126] | 8.41 ± 0.23 |
| TACTTTTTTTTTTTTTTTTTTTTTTTTTCCCTTTTT [CACACA_negctrl_site761] | 7.47 ± 0.53 |
| TGCATAAATTTATGCACACATAAAAAAAAAAAAAAA [CACACA_site2923] | 10 ± 0.64 |

| Sequence | gcPBM binding intensity (ln) |
| --- | --- |
| TTATAAAATATTTATGCATGTGAAGAATATTATAAA [TGCATGCA_site1047] | 8.42 ± 0.34 |
| TATAAATACATACGTACACACAAATATTAAAATATA [CACACA_site5129] | 7.905 ± 0.007 |
| AATTAATGGCTAAAGGTGCACAATATATATATTACA | 11.3 ± 0.19 |
| TTTGTGTTTATAAATTGTACAAAGGTGCAAGAAGAA [XGTACX_site2159] | 11.1 ± 0.87 |
| CATATAATTTTATGGGTGCATTTTTTTGTAAGACCA | 10.1 ± 0.58 |
| ATGAAATATTTATTTGTGCACTTAATTTGTTGGAAA | 11.2 ± 0.21 |
| ATATACACTTAATTTTTTATAAAAAAAAATTTATAT [CACACA_negctrl_site498] | 7.66 ± 0.43 |
| TGCACAAAATTATGCACACACCTAAAATTAATTTTT [CACACA_site5596] | 9.98 ± 0.32 |
| ATATAAAATACATGGGTGCAATATATTAAACAAATA [GTGCAC_site9421] | 11.2 ± 0.48 |
| TATGCAATAAAATATACACACAATATACTTATATAT [CACACA_site7691] | 7.87 ± 0.4 |
| TAAATTAATAAACAAGTGCATATATATATATATATA | 10 ± 0.49 |
| TAATTATTCTATTAAGTGCATATATTTTTAAAAAGA | 9.89 ± 0.3 |
| TTATATATTTTTACCATACACACATATAATAAATAT [CACACA_site3721] | 8.04 ± 0.63 |
| GGTCTTCTTAATATACTGCACTGTATACGTATATAA | 11 ± 0.61 |
| TTATATTATTCGTGTGTGCACGATATTTCATAATTG [GTGCAC_site9767] | 10.1 ± 0.2 |
| CAGTTGTTAATTTGTGTGCACCAAATATTATACATA | 11 ± 0.33 |
| TTATTTTTTTTTAGAGCACACATTTTTAATAAGGTA [CACACA_site2133] | 9.54 ± 0.2 |
| AAATAACCCACGTGCATGCACTTCAATAACTGAACT | 11.3 ± 0.14 |
| ATTTTTTTTTTTTTTTTGGGGGGGTATACTTTTAAA [CACACA_negctrl_site1020] | 11.6 ± 0.4 |
| ATTTTATATACAAAATGTACATATTTATTATATATG [XGTACX_site6732] | 7.74 ± 0.5 |

Source: the supplement of paper PMC11417369
